Source: PubChem BioAssay AID588402 (Sanford-Burnham Center for Chemical Genomics, 2011)
Out of some 1,600 compounds screened, about 1,100 (69%) were called active. No stated cut-off is given here; in the data, active means inhibition above about 50%; inactive means the rest. The set was probably picked from earlier hits. Only a sample is shown.

Target: Phospholipase A2 (Homo sapiens) (UniProt P04054)
Assay: PLA2 enzyme inhibition, counter-screen for ATG4B inhibitor project, biochemical, single concentration, uHTS hits (AID 588402)
Conditions: purified PLA2, NBD-C6-HPC fluorescence, 45 min; at 8.33 µM; active compounds read high

Chain of Phospholipase A2 (Homo sapiens) (P04054 whole entry, looked up): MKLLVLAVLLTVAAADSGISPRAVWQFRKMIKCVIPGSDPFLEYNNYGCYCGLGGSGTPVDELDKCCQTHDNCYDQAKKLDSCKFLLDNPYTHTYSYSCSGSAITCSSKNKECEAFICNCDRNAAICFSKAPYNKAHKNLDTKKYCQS

Row | SMILES | inhibition
1 | CCCc1nc2c(c(=O)c3ccccc3n2C)c(=O)n1C1CCCCCC1 | -14.6% (inactive)
2 | COC(=O)c1c(NC(=O)C2CC(C)=C(C)CC2C(=O)O)sc2c1CCCCC2 (stereo unspecified) | 68% (active)
3 | Cc1cccc(NC(=S)Nc2ccc(Cl)c(Cl)c2)c1 | 60.1% (active)
4 | O=C(Nc1nnc(SCc2ccccc2Cl)s1)c1cccc([N+](=O)[O-])c1 | 57.6% (active)
5 | O=C1c2ccccc2C(=O)N1Cc1cc(-c2ccccc2Cl)no1 | 64.2% (active)
6 | CCc1nc(N2CCN(C(C)=O)CC2)c2c3c(sc2n1)CCCC3 | 52.4% (active)
7 | CCOC(=O)N/N=C/c1cn(Cc2ccccc2Cl)c2ccccc12 | 48.2% (inactive)
8 | Clc1ccccc1CSc1nnc(-c2ccco2)c(-c2ccco2)n1 | 34.9% (inactive)
9 | CN(Cc1c(F)cccc1Cl)S(=O)(=O)c1cccs1 | 58.8% (active)
10 | COc1cccc(Cn2cc(/C=N/NC(=O)c3cc(O)cc(O)c3)c3ccccc32)c1 | 76.6% (active)
11 | Cc1cccc(C)c1-n1c(C)cc(/C=C2\C(=O)NN(c3ccccc3)C2=O)c1C | 63.7% (active)
12 | Fc1cccc(Cl)c1CSc1ccc(-c2ccco2)nn1 | 49.5% (inactive)
13 | NC(=O)c1sc2nc3c(c(-c4ccccc4)c2c1N)CCC3 | 46.6% (inactive)
14 | O=C(CSc1nc(-c2ccccc2)cs1)Nc1cccc([N+](=O)[O-])c1 | 16.5% (inactive)
15 | Cc1ccc(Nc2cc(=O)n(C3CCCCC3)c(=O)[nH]2)cc1C | 2.78% (inactive)
16 | CCOC(=O)C(C)Sc1nc2ccccc2c(=O)n1CC1CCCCC1 (stereo unspecified) | 44.5% (inactive)
17 | O=C1C(=O)N(CC2COc3ccccc3O2)c2ccccc21 (stereo unspecified) | 78.5% (active)
18 | NC(=O)Cc1ccc2sc(-c3ccccc3)nc2c1 | 79.7% (active)

Row | SMILES | inhibition
19 | CCCOc1ccc2c3c(c(=O)oc2c1OCCC)CCC3 | 40.9% (inactive)
20 | Cc1ccc(CSc2nc(-c3ccccc3)c(C#N)c(=O)[nH]2)cc1 | 32.1% (inactive)
21 | O=C(C(=O)N1CCc2ccccc2C1)c1c[nH]c2ccccc12 | 71% (active)
22 | CC1=C/C(=N\S(=O)(=O)c2ccccc2)C(C(C)C)=CC1=O | 84.4% (active)
23 | CC(C)c1nc(SCC(=O)Nc2cccc(C(=O)O)c2)c2c3c(sc2n1)CCCC3 | 70.6% (active)
24 | Fc1ccc2[nH]c3c(N4CCN(Cc5ccc6c(c5)OCO6)CC4)ncnc3c2c1 | 48.4% (inactive)
25 | CCOc1ccc(-n2c(SC(C)C(=O)OC)nc3c(c2=O)SCC3)cc1 (stereo unspecified) | 56.4% (active)
26 | COc1cnc(-c2ccccn2)nc1Oc1ccc(C(C)(C)C)cc1 | 67.2% (active)
27 | Cc1ccc(S(=O)(=O)N(CC(=O)Nc2cccc([N+](=O)[O-])c2)Cc2ccc(Cl)cc2)cc1 | 80.7% (active)
28 | NC(=O)Cc1ccc2c(c1)[nH]c1ccccc12 | 51% (active)
29 | Cc1nn(-c2ccccc2)c(C)c1/C=N/NC(=O)CSc1nc2ccccc2c(=O)n1-c1ccccc1 | 31.8% (inactive)
30 | Cc1ccc(Nc2ccc(C(N)=O)cc2[N+](=O)[O-])cc1 | 59.4% (active)
31 | COc1ccc2c(c1)CCc1c(C(=O)N3CCc4ccccc4C3)noc1-2 | 47.9% (inactive)
32 | CN(C)Cc1ccc(F)cc1Sc1cc(Cl)ccc1Cl | 42.7% (inactive)
33 | O=C(O)C(c1ccccc1)N1C(=O)/C(=C\c2ccc(-c3cccc(Cl)c3)o2)SC1=S (stereo unspecified) | 45% (inactive)
34 | O=C(N/N=C/c1coc2ccccc2c1=O)c1cc2ccccc2o1 | 55.8% (active)
35 | O=C(N[C@@H](Cc1c[nH]c2ccccc12)C(=O)O)OCC1c2ccccc2-c2ccccc21 | 72.1% (active)
36 | CC(=O)Nc1ccc(C(=O)Nc2nc(-c3cc(C)n(Cc4ccccc4)c3C)cs2)cc1 | 38.2% (inactive)
